# Test results reported in PubChem BioAssay AID624300 (Southern Research Specialized Biocontainment Screening …, 2012).
# Hit rate of the full screen: of about 2,400 compounds, about 360 (15%) were called active.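 The calls were made as follows: active = viability falls under 70% at one or more tested concentrations, taken as toxicity; inactive = viability stays over 70% at every dose.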 The list is a sample of the results. Entries with a potency or affinity are not part of this list.
# Assay: HeLa cell cytotoxicity, dose response, cytotoxicity control for MgcRacGAP inhibitor project (AID 624300)
# Conditions: CellTiter-Glo luminescence, 24 h; series mostly up to 100 µM
row,Structure (SMILES),outcome
1,OCCN1CCN(CC(O)COC(c2ccc(F)cc2)c2ccc(F)cc2)CC1 (stereo not given),inactive
2,COc1ccc(OCC(O)CN2CCCC2)cc1 (stereo not given),inactive
3,c1ccc(CNC23CC4CC(CC(C4)C2)C3)nc1,inactive
4,COc1ccc(S(=O)(=O)N2CCC(N3CCN(Cc4ccccc4)CC3)CC2)cc1,inactive
5,O=C(CSc1cn[nH]n1)Nc1cccc(C(=O)O)c1,inactive
6,CN(CCOc1ccc(Cl)c(Cl)c1)Cc1ccccc1,inactive
7,Cc1cc(C)c(OCCCCN(C)Cc2ccccc2)c(C)c1,inactive
8,Cc1ccc(OCCCCNC(C)(C)C)c([N+](=O)[O-])c1,inactive
9,Cc1ccc(-n2[nH]c(=O)c3cccnc32)cc1,inactive
10,Nc1ccc(N2CCN(C(=O)c3cccs3)CC2)cc1,inactive
11,COc1cc(/C=C/C(=O)OCC(=O)NCCCc2ccccc2)ccc1O,inactive
12,COc1cc(/C=N/Nc2nc3ccccc3s2)ccc1O,inactive
13,CC(=O)Nc1n[nH]c(=S)s1,inactive
14,O=C(N/N=C/c1sc2ccccc2c1O)c1cccc2ccccc12,inactive
15,O=C(CNC(=O)c1ccc2c(c1)OCCO2)N/N=C/c1ccc(O)cc1O,inactive
16,CN(C)/C=C1/C=C(c2ccccc2)OC1=O,inactive
17,COc1cc(/C=N/N=C2/NC(=O)C(c3ccccc3)S2)ccc1O (stereo not given),inactive
18,O=C(CN1CCCCCC1)NN(Cc1ccccc1)c1ccccc1,inactive
19,S=C(NCCCN1CCOCC1)Nc1ccc(Nc2ccccc2)cc1,inactive
20,Cn1c(-c2ccccc2)cnc1NCc1ccc(-c2ccccc2)cc1,inactive

row,Structure (SMILES),outcome
1,Cc1ccc(CNc2ncc(-c3ccccc3)n2C)o1,inactive
2,COc1cc(CNc2ncc(-c3ccc(Br)cc3)n2C)cc(OC)c1O,inactive
3,COc1ccc(CNc2ncc(-c3ccc(Br)cc3)n2C)cc1OC,inactive
4,Clc1ccccc1CNCc1ccc2c(c1)OCO2,inactive
5,COc1ccccc1CNc1ncc(-c2ccccc2)n1C,inactive
6,O=C1c2ccccc2C(=O)N1/N=C/c1ccc(O)c(O)c1,inactive
7,COc1ccc(C(=O)CCC(=O)Nc2cc(Cl)c(O)c(Cl)c2)cc1,inactive
8,N#CC1=C(N)NC(=S)C(C(N)=O)C1c1ccc([N+](=O)[O-])cc1 (stereo not given),inactive
9,Cc1ccc(COC(=O)Cc2coc3cc(O)ccc23)cc1,inactive
10,CCS(=O)(=O)c1cc([N+](=O)[O-])c(Sc2ccccc2N)s1,inactive
11,CCOc1cc(/C=N/NC(=O)NN(C)c2ncc(C(F)(F)F)cc2Cl)ccc1O,inactive
12,O=C(Cc1ccc(Cl)cc1)N/N=C/c1ccc(O)c(O)c1,inactive
13,O=c1c(O)c(-c2ccc(O)c(O)c2)oc2cc(O)ccc12,inactive
14,COC(=O)c1[nH]c2ccc(Cl)cc2c1NC(=O)Oc1ccccc1,inactive
15,Cc1cc(-c2n[nH]c(=S)n2/N=C/c2cccc(O)c2)n[nH]1,inactive
16,COc1ccc(NC2CCCN(C(=O)c3cccc(N4CCNC4=O)c3)C2)cc1 (stereo not given),inactive
17,COc1ccc(Oc2c(-c3ccc(O)cc3O)n[nH]c2C)cc1,inactive
18,COc1cccc(Oc2cn[nH]c2-c2ccc(O)cc2O)c1,inactive
19,CC1=NN(C(N)=S)C(=O)C1N=Nc1ccc(O)cc1 (stereo not given),inactive
20,O=C(O)c1ccc2c(c1)[C@@H]1C=CC[C@@H]1[C@H](c1ccccn1)N2,inactive

row,Structure (SMILES),outcome
1,CCN(CC)c1ccc(NC(=O)CNCc2ccccc2Cl)c(C)c1,inactive
2,COc1ccc(CNc2ncc(-c3ccccc3)n2C)c(OC)c1OC,inactive
3,COc1ccc(CNc2ncc(-c3ccc(F)cc3)n2C)cc1OC,inactive
4,CCN1C(=O)c2ccc(C(=O)Nc3ccc(O)cc3C)cc2C1=O,inactive
5,CCn1nc(CC(C)C)cc1C(=O)N1CCCC(Nc2ccc(OC)cc2)C1 (stereo not given),inactive
6,CC(C)NCC(=O)Nc1c2c(nc3ccccc13)CCC2,inactive
7,CN1CCc2c1nc1ccccc1c2NC(=O)CN1CCCC1,inactive
8,Cc1sc2c3ccsc3ccc2[n+]1C,inactive
9,CC(C)(C)N(Cc1ccc2c(c1)OCO2)C(=O)/C=C\S(=O)c1ccccc1 (stereo not given),inactive
10,COc1ccc(C2NC(=O)C(C#N)=C(S)N2c2cccc(C)c2)cc1OC (stereo not given),inactive
11,CN(C)CCO/N=C(\c1ccc(Br)cc1)c1cccnc1,inactive
12,COC(=O)c1ccc(NCc2c(O)ccc(O)c2Br)cc1Cl,inactive
13,COC(=O)c1ccc(C(=O)OCCCc2nc3ccc(N)cc3[nH]2)cc1,inactive
14,CCOC(=O)c1[nH]c2ccccc2c1NC(=S)Nc1cccc(C)c1C,inactive
15,Cc1ccc(-c2n[nH]c(=S)n2/N=C/c2ccc(C(=O)O)cc2)cc1,inactive
16,COc1ccc2cc(OCC(=O)NNC(=O)Nc3ccc(F)cc3)ccc2c1,inactive
17,Oc1ccc(CCc2ccccn2)cc1,inactive
18,CC(=O)NC(Cc1ccccc1)C(=O)Oc1ccc2ccccc2c1 (stereo not given),inactive
19,CN1C(=O)/C(=C/C=C2/CCCN2C)N(C)C1=S,inactive
20,Cc1nc(Nc2ccc(O)cc2)c2c3c(sc2n1)CCCC3,inactive
